Data on 65 sequences can be found in the supplement of paper PMC11417369.

± gives the standard deviation of the averaged measurements. In all, about 25,000 sequences were measured (“ln(normalized median fluorescence intensity)”: median about 8.9, highest 2% from about 10 on). Shown is part of a subset that was picked to be rich in the highest values.

The subject of this experiment is PfAP2-LT AP2 domain (GST-tagged). The experiment is described as follows: gcPBM binding intensity (ln(normalized median fluorescence intensity)); higher = stronger DNA binding. The method in brief:
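For binding intensity, the highest Masliner-normalised natural-log median intensity across replicate spots of either probe orientation was taken. Protein bound to the array was stained with Alexa488 anti-GST antibody and scanned at 488 nm. The protein, GST-tagged P. falciparum DNA-binding domains from E. coli at about 25 μg on average, had been applied for 1 h to an Agilent 4 × 180k array of primer-extended double-stranded 36-bp intergenic genomic probes and negative controls.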
With “ATTTTAACTCCCCTTAATCTATTGTATATATATATA [CACACA_negctrl_site208]”, the “gcPBM binding intensity (ln)” value worked out at 8.88 ± 0.29.

Turning to “CTTTTTTGTTAAAGTGTGCGCAATAGTTATAGACTT [GTGCAC_site9670]”, the “gcPBM binding intensity (ln)” value amounted to 8.87 ± 0.38.

Consider “CATATTATTTATATTTGTACACAGCGATATGAAATA [XGTACX_site7717]”, for which the “gcPBM binding intensity (ln)” value was determined as 8.68 ± 0.35.

In the case of “AAGAACAGATAAAATCGTACGTGAAACATGAACTTG [XGTACX_site7793]”, the “gcPBM binding intensity (ln)” value was determined as 9.03 ± 0.48.

On to “CATATATAAATATATACACACATACATACATACATA [CACACA_site5988]”, for which the “gcPBM binding intensity (ln)” value was found to be 9.36 ± 0.4.

For “AATACACCCAGACACACACACAAAAAAAAAAAAAAA [CACACA_site513]”, the “gcPBM binding intensity (ln)” value worked out at 9.53 ± 0.61.

Turning to “ACAACACATATTCATCGTACATGTATTAGGAAGACA [XGTACX_site1859]”, the “gcPBM binding intensity (ln)” value came to 9.04 ± 0.42.

As for “TAATGGAGAAAAAAAAAACACACGGTACATTCAAAG [CACACA_site3117]”, the “gcPBM binding intensity (ln)” value is 9.01 ± 0.46.

Consider “AAATTGAATTAGTTAACACACAACTTTTATTTCATA [CACACA_site2840]”, for which the “gcPBM binding intensity (ln)” value was determined as 8.74 ± 0.4.

For “AAATAATATAAACATACACACACACCGATATATATA [CACACA_site8945]”, the “gcPBM binding intensity (ln)” value came to 9.92 ± 0.17.

Regarding “CTAAAATACGGACACACACACACATATATATATATA [CACACA_site6138]”, the “gcPBM binding intensity (ln)” value stood at 10.3 ± 0.11.

Take “AAACGTGCGTATATGTGTACGCATATATATATATAT [XGTACX_site5252]”: the “gcPBM binding intensity (ln)” value was found to be 10.2 ± 0.34.

For the sequence “AAAAAAAAAAAACATACACACACACTAATATTTATA [CACACA_site8038]”, the “gcPBM binding intensity (ln)” value stood at 9.6 ± 0.23.

Turning to “AACACAAGAACAGAACGTACACACACATATATATAT [XGTACX_site7347]”, the “gcPBM binding intensity (ln)” value was 9.84 ± 0.13.

“TACATATTTATATACACACACACACGGATATTTATA [CACACA_site7239]”: the “gcPBM binding intensity (ln)” value turned out to be 9.87 ± 0.45.

For “AAAAAAAAAAAAAATACACACACACCGATATATATA [CACACA_site8142]”, the “gcPBM binding intensity (ln)” value amounted to 9.775 ± 0.092.

For “AACACCCAAAAACACACACACATACATACATACATA [CACACA_site4411]”, the “gcPBM binding intensity (ln)” value came out at 9.8 ± 0.23.

“CATAAATACAGATATACACACATATATATATATATA [CACACA_site4528]”: the “gcPBM binding intensity (ln)” value came to 9.7 ± 0.45.

“GAAAAGCATAGATGCACACATATATATATATATATA [CACACA_site2169]”: the “gcPBM binding intensity (ln)” value was 10.18 ± 0.014.

For the sequence “CGCATACACGGACACACACACACATATATATATATA [CACACA_site4520]”, the “gcPBM binding intensity (ln)” value came to 10.23 ± 0.071.

With “TTTATATATAAATAATGTACAAAAAATTTTAAAAAG [XGTACX_site7990]”, the “gcPBM binding intensity (ln)” value is 8.39 ± 0.39.

Take “CATATACATATATGTAGTACGTGTTCTTCTATATGA [XGTACX_site8344]”: the “gcPBM binding intensity (ln)” value came out at 8.84 ± 0.44.

Turning to “TATATATATATTATATGTACGTATGTATGTATATAT [XGTACX_site6451]”, the “gcPBM binding intensity (ln)” value came to 8.88 ± 0.3.

Consider “ATTTTTTTTAAACGAAGTACAATTTGTGCATTGGAA [XGTACX_site8109]”, for which the “gcPBM binding intensity (ln)” value came out at 8.45 ± 0.39.

For “TTATATAAAGAATGTACACACAGAAATGCACCCACA [CACACA_site2282]”, the “gcPBM binding intensity (ln)” value stood at 9.39 ± 0.2.

For the sequence “TAAAATTATTAATGAGTGCATTATAAAATCTATATA [GTGCAC_site9493]”, the “gcPBM binding intensity (ln)” value was found to be 8.38 ± 0.46.

“ATACAAATTGTTTAAAGTACAAATTACACCTCTTAA [XGTACX_site6888]”: the “gcPBM binding intensity (ln)” value is 8.62 ± 0.44.

Regarding “AAAAAAAAAAAAAACACACACATACAGACAAAAATG [CACACA_site83]”, the “gcPBM binding intensity (ln)” value is 9.7 ± 0.45.

In the case of “AAAAAAAAAAAAAACACACACACACGCATACAAAAT [CACACA_site6794]”, the “gcPBM binding intensity (ln)” value is 10.2 ± 0.13.

As for “CAGATAAATAAACACACACACACATATATATATATA [CACACA_site9311]”, the “gcPBM binding intensity (ln)” value was determined as 10.16 ± 0.078.

In the case of “TAAAATATATATATGTGTACATAACATATAATTTTT [XGTACX_site1725]”, the “gcPBM binding intensity (ln)” value turned out to be 8.6 ± 0.46.

For “TACATATACAGACACACACACACACCCCCACAAAAA [CACACA_site495]”, the “gcPBM binding intensity (ln)” value is 10.45 ± 0.099.

As for “CATATATATATATATTGTACAAGATTGTTTTTTTAT [XGTACX_site3913]”, the “gcPBM binding intensity (ln)” value was 8.79 ± 0.3.

For the sequence “TATTAATACGGACACACACACACACTAGATAAAATA [CACACA_site4295]”, the “gcPBM binding intensity (ln)” value turned out to be 10.1 ± 0.11.

On to “AAATTATGTGCCAATACACACACACCGATATATATA [CACACA_site8050]”, for which the “gcPBM binding intensity (ln)” value was 9.92 ± 0.21.

Regarding “GGCTAAAAGTTGCACACACACAAAAAAAAAAAAAAA [CACACA_site7531]”, the “gcPBM binding intensity (ln)” value is 9.37 ± 0.51.

In the case of “TAAATTAAAAAACACACACACAAAAAAAAAAAAAAA [CACACA_site2263]”, the “gcPBM binding intensity (ln)” value was found to be 9.41 ± 0.51.

In the case of “CACCCATAAATATACACACGCACAACACAAAATAAA [CACACA_site2903]”, the “gcPBM binding intensity (ln)” value turned out to be 9.63 ± 0.41.

As to “ACATTCAATAAACGTCGTACACTTTCCTTTTTATGA [XGTACX_site3274]”, the “gcPBM binding intensity (ln)” value stood at 8.86 ± 0.52.

Take “ATTCTTTACTCATAAAATTATATTATATAAACTTTT [XGTACX_negctrl_site554]”: the “gcPBM binding intensity (ln)” value was 8.45 ± 0.52.

Take “ACAAACAAAGAAAGAACACACATACACAAGATACCT [CACACA_site7353]”: the “gcPBM binding intensity (ln)” value stood at 9.54 ± 0.26.

As to “ATAATTTTCCATATTTGTACATATTTTTTTCCCTTG [XGTACX_site8146]”, the “gcPBM binding intensity (ln)” value was determined as 8.92 ± 0.59.

For the sequence “TCATAGTCTTAATGACTACACACCTAACTATGCATG [CACACA_site1839]”, the “gcPBM binding intensity (ln)” value worked out at 9 ± 0.47.

As for “AAATAAATAAATTAACGTACATAATAACATTAATAT [XGTACX_site8567]”, the “gcPBM binding intensity (ln)” value worked out at 8.86 ± 0.47.

With “AAAAAAAAAAAACACACACACACACTAGTACATACA [CACACA_site4551]”, the “gcPBM binding intensity (ln)” value was found to be 10.2 ± 0.3.

As to “AATAACCACCAACACACACACATATATATATATATA [CACACA_site3540]”, the “gcPBM binding intensity (ln)” value was determined as 10.2 ± 0.24.

Regarding “AATAATATATATTGTACACACAAAATGGGAAAAAAA [CACACA_site5100]”, the “gcPBM binding intensity (ln)” value came to 9.1 ± 0.33.

For the sequence “CATCACCTTTTTAAATGTACGCATAATACCAAAAAA [XGTACX_site1587]”, the “gcPBM binding intensity (ln)” value stood at 8.6 ± 0.48.

As for “CACTAAAATAGACACACACACACACGGATATAAATA [CACACA_site7873]”, the “gcPBM binding intensity (ln)” value was 10.3 ± 0.29.

For “TATATACACAAACACACACACACATACACCCACATA [CACACA_site8504]”, the “gcPBM binding intensity (ln)” value stood at 10.2 ± 0.16.

For the sequence “AAATTATAATATAATACACACATAAAAAAAAAATCA [CACACA_site3634]”, the “gcPBM binding intensity (ln)” value came to 9 ± 0.44.

Turning to “TCTCATAGTAGACACACACACACACGCACATATATA [CACACA_site6916]”, the “gcPBM binding intensity (ln)” value was determined as 10.1 ± 0.31.

As to “ATAAAAATTTAAAAAGAACACACGAAAGAAGGACTT [CACACA_site3929]”, the “gcPBM binding intensity (ln)” value came out at 9.01 ± 0.53.

With “ATAAAACAAAGACACACACACATACACAAAAAAAAA [CACACA_site7752]”, the “gcPBM binding intensity (ln)” value was found to be 9.99 ± 0.42.

For “CATATATAGATATATACACACATACATACATACATA [CACACA_site7748]”, the “gcPBM binding intensity (ln)” value worked out at 9.3 ± 0.27.

Take “GCTAAAAGTATATGCACACACATATAGATGCACATA [CACACA_site6868]”: the “gcPBM binding intensity (ln)” value was determined as 9.34 ± 0.33.

“ATAGTATACAGACACACACACACACCGATATATATA [CACACA_site8511]”: the “gcPBM binding intensity (ln)” value worked out at 10.1 ± 0.13.

As for “CCAACATGCAGACGCACACACAAAAAAAGCATGCAT [CACACA_site74]”, the “gcPBM binding intensity (ln)” value stood at 9.54 ± 0.4.

On to “AAATAAAACAGACACACACACACATACACAAAAAAA [CACACA_site7753]”, for which the “gcPBM binding intensity (ln)” value worked out at 10.1 ± 0.22.

Take “AAAATACACGCATACACACACACACCCACCCATATA [CACACA_site639]”: the “gcPBM binding intensity (ln)” value stood at 10.4 ± 0.14.

Take “TTTAAGCAAAAACACACACACATATATATATATATA [CACACA_site349]”: the “gcPBM binding intensity (ln)” value amounted to 10.1 ± 0.16.

“ATTTTTTTTTTTTTTTTGGGGGGGTATACTTTTAAA [CACACA_negctrl_site1020]”: the “gcPBM binding intensity (ln)” value amounted to 10.6 ± 0.2.

“GAATAAATTGTATTGTGTACATATAAAAGCATCTAA [XGTACX_site8271]”: the “gcPBM binding intensity (ln)” value is 8.8 ± 0.4.

In the case of “TATATATATAGACACACACACACATATATATATATA [CACACA_site9366]”, the “gcPBM binding intensity (ln)” value came out at 10.02 ± 0.042.

Consider “ACAAGAACAGAACGTACACACACATATATATATATA [CACACA_site9143]”, for which the “gcPBM binding intensity (ln)” value was 10.175 ± 0.0071.
